In all, about 53,000 sequences went through this assay and about 3,700 (7%) were called active.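 How the source made its calls: active means gene knockdowns whose robust z-score for IL-1 alpha signal is at least 2 or at most -2, so actives lie on both sides; inactive means the rest.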 The entries come from a sample that favours actives as a whole.
Assay: Components of the Cytosolic LPS Sensing Pathway: Gene Identification via Genome-wide siRNA Screen;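 further: robust z of the log signal after scaling to non-targeting control siRNA wells of the plate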
Conditions: RAW264.7 macrophages, IL-1a HTRF, actives lie on both sides, screened at 100 nM (by protocol), cells primed 5 h with Pam3CSK4 first
Procedure, shortened: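 Read-out: IL-1a HTRF on supernatant, divided by plate negative-control median ×100, log-transformed and converted to robust z-score. Cells were RAW264.7 given 100 nM siRNA, Pam3CSK4-primed 5 hours, then LipidA-transfected 24 hour.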

| Sequence | z-score |
| --- | --- |
| CCAUUACAUCCAUUUGAUUTT against Cfap206 | 0.328 (inactive) |
| CCUUAUUACACACACCCUGTT against Gja3 | 0.398 (inactive) |
| GGAACUGUGAGACUUUUAGTT against Rabgap1 | 0.532 (inactive) |
| CCUCUCAGAUGGUAUAUAATT against Olfr520 | -2.14 (active) |
| CGACUUGAUUUCAAAACAUTT against Fbxl13 | -0.981 (inactive) |
| GGACUUCAACAACUGCUCUTT against Polr1a | 2.28 (active) |
| GGAAUAUCAGCCAUAAGUUTT against Cplx4 | 1.78 (inactive) |
| GCACUUACUCAUUAAUCACTT against Rnf20 | -2.56 (active) |
| CCCAUCCAAUAAGCAAUUGTT against Lpcat2 | -0.696 (inactive) |
| GCCUUGUGACAGCAUUAGUTT against Slc6a13 | -0.0361 (inactive) |
| GGAACACUGUGAGAACAAGTT against Peak1 | 0.124 (inactive) |
| GGUGAUGAAAUUUAUUGAGTT against Gpn1 | -0.127 (inactive) |
| CGAAGUGAAAAGUAUGACCTT against Lrrc72 | -0.083 (inactive) |
| GGAGAUCCUCAUUUGUGUGTT against Ftmt | -1.99 (inactive) |
| GGCUAUCUACCAUUAUAUGTT against Ifit2 | -0.607 (inactive) |
| GCACUCACGAUCAUCUUUGTT against Has1 | -0.513 (inactive) |
| GCUCUUCUCAAGUAUGACGTT against Chrna6 | 0.717 (inactive) |
| CCUGAUGGAUGAUGAAUCATT against Trap1a | -1.42 (inactive) |
| GGUUGAAGAGCAUGAGAGCTT against A330041J22Rik | 1.01 (inactive) |
| GCUUCAGGAGCUCUACUGUTT against Catsper3 | -0.736 (inactive) |
| GGACACUAUCCGUGCAUCUTT against Tsg101 | -1.13 (inactive) |
| CUUAGACCCAAUUCAAUUCTT against Zfp667 | -0.0845 (inactive) |

| Sequence | z-score |
| --- | --- |
| GGCAGAUAAAGAUGGAGCATT against Ndp | 3.69 (active) |
| CCAUCAUUGCUCGUAUUGGTT against Olfr656 | -2.9 (active) |
| GCAUUAAAGGAGUCCGAAUTT against Cpn1 | -0.328 (inactive) |
| GCUGUGUUAGAAAGCAGGCTT against 4931406H21Rik | 0.927 (inactive) |
| GCUAUUGACAUAAUGAGGCTT against Nfe2l3 | -1.41 (inactive) |
| GGCCGAAGCAUCUUCAAGATT against Wdr24 | 1.88 (inactive) |
| GGGAUGGACAAGUUGUACUTT against Renbp | -0.101 (inactive) |
| GCACAUUCAUAGGAGUACCTT against Vmn1r237 | 0.371 (inactive) |
| CCUUCUACCUACUUAUUGGTT against Tomm70a | 0.178 (inactive) |
| AUGAAAACCAUUCCCAAUUTT against Olfr435 | 5.22 (active) |
| GGUCCAUACUCCUAAAGAATT against Mpzl1 | -0.727 (inactive) |
| GCUGAACGGUCUCAAACAGTT against Cdca3 | 0.395 (inactive) |
| GGCCUUUAUUCAGAUGUCATT against Zscan12 | -2.79 (active) |
| GGAGAAGUAAUGACAAAUUTT against Foxp4 | -1.47 (inactive) |
| GGAGAAAGUCUUUGUGAACTT against Lipc | -1.1 (inactive) |
| GGACAAGACCAGCAAAUACTT against Six6 | -1.58 (inactive) |
| GGCACAUAGCCAUACCAGATT against Fbxw17 | 0.0511 (inactive) |
| CCAUUUUUACCUACAUCCATT against Olfr452 | 2.43 (active) |
| GGUGAUGAAAAGAAUUGCATT against Pitrm1 | 0.417 (inactive) |
| CCAAGCAUAUGUGGUUGUUTT against Gpbp1l1 | -2.01 (active) |
| GGACCGAUUCCACUUCAAUTT against Crygd | 1.46 (inactive) |
| GGGAGGAUACCUUCUAUGUTT against Atf6b | -0.43 (inactive) |

| Sequence | z-score |
| --- | --- |
| GGAAGUGGAAAAACUGGUGTT against Ddx1 | -1.21 (inactive) |
| CGAAGAGAAGUUAUUUGUATT against Mrps23 | 1.19 (inactive) |
| GGGACAUAUCUGAAGCAAGTT against Rps26 | 0.896 (inactive) |
| GCAGCAUCGCUAUGUCCUGTT against Ccl26 | 0.182 (inactive) |
| GGACCUAAACUGUCAGGAGTT against Eif3g | 0.15 (inactive) |
| GGUGCUUGUGGGUAACAAGTT against Rab33a | 1.94 (inactive) |
| GGAAAUGCAGUUGUGAAUGTT against Rab4a | -2.03 (active) |
| GGUCCAAUUACUGAAGGUUTT against Spaca7 | 2.09 (active) |
| CCACUCCCAUAAGGGCUAUTT against Smo | -0.144 (inactive) |
| GCUUCUUACAGUUUGCCCATT against Vmn1r65 | -0.859 (inactive) |
| GGAAAGAUAGAAGACAAACTT against Spry4 | -0.0777 (inactive) |
| CCCUAAUAGGUCAAUAAAGTT against Vmn1r71 | -0.0066 (inactive) |
| GGAAGUUUAAAGUCUAGAATT against Adcy7 | 0.477 (inactive) |
| CCACUGAAGGAAGUUCGCUTT against Amer2 | 0.21 (inactive) |
| GGAAGAGCCAGUGGUAUAATT against Ccdc171 | 0.164 (inactive) |
| GGGCUUCAGAAAAUCCAGGTT against Dclre1a | -0.447 (inactive) |
| GCUUGAAUUUCUGUGGAGGTT against Olfr1320 | -2.44 (active) |
| CCCAUAAGGGUGAAAUUCGTT against Tax1bp1 | 0.444 (inactive) |
| GCAAGCUGAGCAUUGAUGATT against Csk | 0.0106 (inactive) |
| CGAUGCUGAUGUAUCAAAGTT against Phkb | 1.48 (inactive) |
| GGAAAGUGAUGUCACAAAATT against G3bp1 | 1.31 (inactive) |
| CGAGCUUUGAAAGUUUAAUTT against Pcsk2 | 0.591 (inactive) |

| Sequence | z-score |
| --- | --- |
| GGUUUGUGGUGAACUUUCATT against Lgals9 | 0.707 (inactive) |
| GGCUCCAAGUCUACACAACTT against Dnajc6 | 2.82 (active) |
| GGCAAUACGUAACAUGCCATT against Slc6a4 | -0.148 (inactive) |
| GGACUGAUUGUUUUAUGCUTT against Gdap10 | -1.06 (inactive) |
| GGAUGCUCUAGUUCCAUUATT against Aym1 | 0.51 (inactive) |
| GGACAUCGGCUACAACACCTT against Fzd10 | -2.08 (active) |
| CCACGUGAAGGAGAGAUGATT against Mob2 | 1.39 (inactive) |
| GCUUGCUAGAUUGGUGUUGTT against Arhgap17 | 3.32 (active) |
| GGAACAUGGCACUUUCGUGTT against Pcdh10 | 0.905 (inactive) |
| CCGGAAACUUCCUACGUGUTT against Cbln1 | -0.424 (inactive) |
| CGUGUGUUCCGGAAACAGATT against Tnfrsf11b | -0.188 (inactive) |
| GGAUACCAAGCAUCGGAAGTT against Tfap2e | -0.0352 (inactive) |
| GGCAUAGUGAAUUUAGUCUTT against Iqub | 0.526 (inactive) |
| GGAGCAGAUAAUGUACAUATT against Cep112 | 2.32 (active) |
| GGUAGUGCCAUAAUUUCUGTT against Nipal2 | -0.782 (inactive) |
| GGCCUGCUUCAAACAGUUUTT against Slc1a6 | 0.648 (inactive) |
| GCUUCUAGGGACCUAUUAATT against Dhx30 | -0.0854 (inactive) |
| GGGUCUCAAAGCAGUUUUUTT against Rhoj | 3.99 (active) |
| GCAGCUCUGCGGAAGCUUUTT against Olfr1350 | -0.505 (inactive) |
| GGAAUGUAAGAACCCUUGCTT against Adam19 | 1.77 (inactive) |
| GCUGCAAUAGUCACUGGAGTT against H2-K1 | 0.115 (inactive) |
| GGAUCAACCUAGAAGCUUGTT against Strada | -0.192 (inactive) |

| Sequence | z-score |
| --- | --- |
| GCCAAUGGUCACGAACCUATT against Senp5 | -0.217 (inactive) |
| CCUGACAUUCUUUAAUCCATT against Synb | 0.6 (inactive) |
| CCCAGUUAUCCUGAAAAGUTT against Ears2 | 0.526 (inactive) |
| GCUUAUUUCGCCUAUGUGGTT against Slc24a2 | -1.11 (inactive) |
| GGACUUCCAGAUCCAACCUTT against Robo4 | -0.867 (inactive) |
| GGAACUGGAAGAGAAUGAGTT against Sdc4 | 0.862 (inactive) |
| GCAGCUGUCCGUAUAUCUUTT against Uxt | 0.377 (inactive) |
| GCCAACUACGUAUAUACAUTT against 4921511C20Rik | 2.41 (active) |
| CCACAUGUCACAUCUUUUCTT against Mrpl47 | 0.16 (inactive) |
| CCGAAAAAUAUGUUUUCCGTT against Mettl4 | 2.87 (active) |
| CCCACAAGUUUCAUCUGACTT against Aknaos | -0.164 (inactive) |
| GGACCAGAAACGCAUGCUUTT against Maml3 | -0.762 (inactive) |
| GGACCUUUCAUCAACCCAUTT against Olfr676 | 2.13 (active) |
| GGUCUUCUAAGAAAUUUUGTT against Fmnl2 | 0.407 (inactive) |
| GGAAACUGGAUCAAACCAUTT against Smarcd3 | -0.707 (inactive) |
| GGAUUUCGGCUUUUUGAACTT against Bcas1 | 0.531 (inactive) |
| GGAUUCCAGAGAAAUGUGATT against Lrrc66 | -2.62 (active) |
| GGCAAAUAAAUUCAGCAAGTT against Pum3 | -0.0642 (inactive) |
| GGAAUGUUACCCUUCAACUTT against Slc25a13 | -0.0366 (inactive) |

Source: PubChem BioAssay AID1508600 (Functional Genomics Laboratory (NCATS/FGL), 2020)
